Test results as given in PubChem BioAssay (NCATS).
Several values for one entry are separate records, joined by “and”; a condition that tells them apart may be missing. Identical values can stand only once. Inconclusive results are not listed. Activity calls are given as the source filed them. Unless noted, calls follow the shape of the dose curve; as a rule, active = well fitted curve in the direction sought with a large enough effect; inconclusive = small, poorly fitted or top-dose-only effect, or another doubt; inactive = no such curve, though single readings can be large; an effect the other way counts as inactive or inconclusive.

Legend:
[1] = Cell Viability - MRC5 (AID 434; calls by dose curve;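 also: potency is read from the fitted curve at half-maximal effect; cells exposed to compound for 40 hours at 37 °C; potency reflects cytotoxicity seen as loss of intracellular ATP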); conditions: MRC5 lung fibroblast viability, qHTS
Outline: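 AC50 values come from Hill-equation fits of intracellular ATP loss, measured by CellTiter-Glo luminescence. Normal lung fibroblasts (MRC5) had 40 hr compound treatment at 37 C, normalized between DMSO and 100 uM tamoxifen.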

[2] = Cell Viability - HUV-EC-C (AID 542); conditions: HUV-EC-C endothelial cell viability, qHTS; series mostly up to 92.2 µM;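 also: cells exposed to compound for 40 hours; % is scaled to controls: 0 for no effect and ±100 for the full control effect; nearly all actives have a fitted effect of over 35% in size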
Outline: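 Cells were seeded at 1000 per well and incubated 5 hr at 37 °C before compound addition. After 40 hr at 37 °C, CellTiter-Glo reagent was added for 20 min and luminescence read. AC50 values came from Hill-equation modelling.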

[3] = Cellular Toxicity (caspase-3) HepG2 (AID 654); conditions: HepG2 caspase-3 activation, luminescence; series mostly up to 92.2 µM;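 also: cells exposed to compound for 16 hours before reading; 0% = DMSO alone and 100% = caspase signal from 100 µM tamoxifen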
Outline: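 Caspase 3/7 activation in HepG2 is measured as rising luminescence after a 16 hr treatment at 37 °C. Values are scaled between DMSO basal and 100 uM tamoxifen, and AC50 is fitted with the Hill equation.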

[4] = Cellular Toxicity (caspase-3) HUV-EC-C (AID 656); conditions: HUV-EC-C cells, caspase-3 activation (apoptosis); series mostly up to 92.2 µM
Outline: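 HUV-EC-C endothelial cells, 1000/well, were pre-incubated 5 hr at 37°C, then exposed to compounds for 16 hr at 37°C. Caspase-Glo 3/7 luminescence was read after 20 min at room temperature. AC50 came from Hill fits, normalized to DMSO and 100 uM tamoxifen.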

[5] = Cellular Toxicity (caspase-3) SHSY5Y (AID 657); conditions: SH-SY5Y caspase-3 activation; series mostly up to 91.7 µM
Outline: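 SH-SY5Y human neuroblastoma cells (1500/well) were treated with compounds for 16 h at 37 °C, then Caspase-Glo 3/7 luminescence was read after 1 h at room temperature. Data normalized to DMSO and 10 uM staurosporine; AC50 from Hill fits.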

[6] = Cellular Toxicity (caspase-3) MRC-5 (AID 659); conditions: MRC-5 cells, luminescence, normalized: DMSO 0%, 10 µM staurosporine 100%; series mostly up to 91.7 µM
Outline: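 Luminescent Caspase-Glo 3/7 read-out (1 h, room temperature) after a 16 h, 37 °C compound exposure of MRC-5 lung fibroblasts at 1500 cells/well. Concentration-response AC50 from Hill equation; 0% DMSO, 100% 10 uM staurosporine.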

[7] = Cellular Toxicity (caspase-3) Mesangial (AID 660); conditions: mesangial cells, normalized: DMSO 0%, 100 µM tamoxifen 100%; series mostly up to 91.7 µM;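 also: combined caspase 3 and 7 activity read by Caspase-Glo luminescence; cells exposed to compound for 16 h before the caspase read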
Outline: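 Seed cells derived from normal human renal glomeruli, incubate 5 h, add compounds across concentrations and incubate 16 h at 37 °C. Caspase 3/7 activation is then quantified by luciferase light, with AC50 derived by Hill modeling.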

[8] = Cellular Toxicity (caspase-3) SK-N-SH (AID 661); conditions: SK-N-SH caspase-3 activation, qHTS, DMSO as zero, staurosporine as full; series mostly up to 91.7 µM
Outline: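 Cells were seeded and incubated 5 hr at 37 °C, dosed with compound over a concentration range for 16 hr, then given Caspase-Glo 3/7 reagent for 1 hr at room temperature before luminescence reading.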

[9] = Cellular Toxicity (caspase-3) H-4-II-E (AID 663); conditions: H-4-II-E rat hepatoma; Potency: caspase-3 activation; series mostly up to 92.2 µM
Outline: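 Caspase 3/7 activation measured by luminescent aminoluciferin substrate cleavage after 16 hr compound treatment of H-4-II-E cells in complete medium. Increase normalized between DMSO (basal) and 100 uM tamoxifen (100%); Hill-equation AC50 from concentration-response.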

[10] = Cellular Toxicity (caspase-3) N2a (AID 665); conditions: N2a cells, luminescence, normalized: DMSO 0%, 10 µM staurosporine 100%; series mostly up to 92.2 µM;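 also: compound exposure lasted 16 h at 37 °C before readout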
Outline: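 Caspase-3/7 activation, measured as increased luminescence from aminoluciferin release, is quantified in mouse N2a cells exposed to compounds for 16 h. Values are normalized to DMSO and 10 uM staurosporine, with AC50 derived by Hill modelling.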

[11] = Cellular Toxicity (caspase-3) NIH 3T3 (AID 666); conditions: NIH 3T3 caspase-3 activation, apoptosis/toxicity, 0% DMSO, 100% is 100 µM tamoxifen; series mostly up to 92.2 µM;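 also: 0% = DMSO basal and 100% = 100 µM tamoxifen stimulation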
Outline: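 Cells were plated at 1000 per well and incubated 5 hr at 37°C, then compound was added for 16 hr. Caspase-Glo 3/7 reagent followed for 20 min at room temperature before luminescence was read.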

[12] = Cellular Toxicity (caspase-3) Renal Proximal Tubule (AID 667); conditions: renal proximal tubule cells, primary cells freshly taken from rat; Potency: caspase-3 activation; series mostly up to 91.7 µM;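 also: cells exposed to compound for 16 hours at 37 °C before detection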
Outline: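 Primary rat proximal tubule cells, 1000/well, 5 h plating at 37 °C, then compound 16 h at 37 °C. Caspase-Glo 3/7 reagent, 1 h RT, luminescence. Normalized to DMSO (basal) and 10 uM staurosporine (100%); Hill-fit AC50.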

[13] = MultiTox-Fluor Cytotoxicity Assay - LYMP1-001 - Dead Cells (AID 946); conditions: LYMP1-001 lymphoblastoid cells, dead-cell protease fluorescence; series mostly up to 92.2 µM;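 also: 0% = DMSO and 100% = tetraoctylammonium bromide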
Outline: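 In this qHTS, 15 uM tetraoctylammonium bromide defined 100% and DMSO defined basal activity. Lymphoblastoid cells (LYMP1-001, 2500 per well) received compound for 16 hr at 37 C before a fluorogenic dead-cell substrate readout at 485/520 nm.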

[14] = MultiTox-Fluor Cytotoxicity Assay - LYMP1-003 - Dead Cells (AID 961); conditions: LYMP1-003 lymphoblastoid cells, dead-cell protease fluorescence; series mostly up to 92.2 µM;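 also: 0% = DMSO and 100% = tetraoctylammonium bromide; nearly all actives have a fitted effect of over 70% in size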
Outline: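 Acute toxicity is scored as increased dead-cell protease activity in human lymphoblastoid LYMP1-003 cells after 16 h compound exposure in complete culture medium. Activity is normalized to DMSO basal and 15 uM tetraoctylammonium bromide as full response.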

[15] = MultiTox-Fluor Cytotoxicity Assay - LYMP1-003 - Live Cells (AID 962); conditions: LYMP1-003 lymphoblastoid cells, MultiTox-Fluor live-cell protease fluorescence; series mostly up to 92.2 µM;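 also: 0% = DMSO only and full loss = 92 µM tetraoctylammonium bromide; cytotoxic hits lower the live-cell protease signal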
Outline: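 Acute cytotoxicity is scored as a drop in live-cell protease activity in human lymphoblastoid LYMP1-003 cells after 16 hr compound exposure at 37 C. AC50 values come from Hill-equation modelling of concentration-response data.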

[16] = Cell Viability - LYMP1-003 - Assay at 24 hr (AID 963); conditions: LYMP1-003 lymphoblastoid cell viability; series mostly up to 92.2 µM;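 also: plate controls were DMSO only for no effect and tetraoctylammonium bromide positive control for full effect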
Outline: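 Cytotoxicity is scored as a concentration-dependent fall in ATP-linked luciferase signal in human lymphoblastoid LYMP1-003 cells treated 24 hr at 37 C in complete culture medium.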

[17] = qHTS Assay for Identification of Small Molecule Inducers of Hypoxia Response (AID 2120; active = well fitted curve in the direction sought with a large enough effect in the signal ratio, with a control signal flat, not every such curve was filed as active; the % refers to the signal ratio; also: 0% is about no effect); conditions: hypoxia response reporter cells, beta-lactamase ratio readout; series mostly up to 104 µM
Outline: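 Cell-based qHTS for reporter induction: hypoxia response element controlled beta-lactamase in ME-180 cells. Compounds incubated 17 h at 37 degrees C; activity from blue/green (460/530 nm) ratio, inducers ranked by AC50.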

[18] = molecular target: Peroxisome proliferator-activated receptor alpha (Homo sapiens) (UniProt Q07869); assay: qHTS assay for small molecule agonists of the peroxisome proliferator-activated receptor alpha (PPARalpha) signaling pathway (AID 651778); conditions: PathHunter PPARalpha complementation, chemiluminescence, 6 h; max response: stronger effect = higher value; also: % of control where 0% means no effect
Peroxisome proliferator-activated receptor alpha (Homo sapiens), sequence (Q07869 whole entry, looked up): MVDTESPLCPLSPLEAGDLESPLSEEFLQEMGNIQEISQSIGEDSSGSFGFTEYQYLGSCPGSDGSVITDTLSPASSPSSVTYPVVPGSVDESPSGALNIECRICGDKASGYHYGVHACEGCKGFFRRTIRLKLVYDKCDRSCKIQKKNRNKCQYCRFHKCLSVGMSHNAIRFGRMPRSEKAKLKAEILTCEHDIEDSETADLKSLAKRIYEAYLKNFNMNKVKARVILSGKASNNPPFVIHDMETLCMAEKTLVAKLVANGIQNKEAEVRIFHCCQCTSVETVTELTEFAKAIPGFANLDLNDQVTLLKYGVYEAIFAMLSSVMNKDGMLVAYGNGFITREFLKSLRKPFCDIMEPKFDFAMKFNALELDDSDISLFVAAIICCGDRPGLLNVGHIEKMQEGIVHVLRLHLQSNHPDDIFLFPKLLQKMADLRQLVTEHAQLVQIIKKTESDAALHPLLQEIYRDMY
Outline: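 Chemiluminescence from complemented enzyme reported PPARalpha activation in cells after 6 hr of compound treatment at 37 C. The detection reagent was incubated for 60 min at room temperature, and compounds were scored as agonists.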

[19] = qHTS assay for small molecule agonists of the antioxidant response element (ARE) signaling pathway measured by Nrf2-dependant transcriptional activity - cell viability counter screen (AID 720653; active = well fitted curve in the direction sought with a large enough effect in the repeat runs; an effect the other way counts as inactive or inconclusive; also: % is scaled to controls: 0 for no effect and ±100 for the full control effect); conditions: ARE-bla HepG2 viability, CellTiter-Glo ATP luminescence, 16 h; max response: stronger effect = lower value
Outline: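 Cytotoxicity counter screen: intracellular ATP quantified by CellTiter-Glo luminescence in the same ARE-bla HepG2 plates, after 16 h compound exposure and a 2 h beta-lactamase substrate step.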

[20] = qHTS assay for cell viability of the p53RE-bla HCT-116 cell line (AID 743292); conditions: p53RE-bla HCT-116 viability, ATP luminescence, 16 h; series mostly up to 95 µM; also: % is scaled to controls: 0 for no effect and ±100 for the full control effect; nearly all actives have a fitted effect of over 55% in size
Outline: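 CellSensor p53RE-bla HCT-116 cells (4,000/well) pre-incubated 5 h at 37 C, then exposed to compounds in DMSO for 16 h at 37 C. Viability read as ATP content by CellTiter-Glo luminescence after 30 min at room temperature.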

Cc1ccc2ccc3cccc4ccc1c2c34
inactive: Potency [1] > 92 µM | Potency [2] | Potency [3] | Potency [4] | Potency [5] | outcome [6] | outcome [7] | outcome [8] | Potency [9] | outcome [10] | outcome [11] | Potency [12] | Potency [13] | Potency [14] | Potency [15] | Potency [16] | Potency [17] | max response [18] -2.03% | max response [19] 2.48% | Potency [20]

c1ccc2ncccc2c1
inactive: Potency [1] > 92 µM | Potency [2] | Potency [3] | Potency [4] | Potency [5] | outcome [6] | outcome [7] | outcome [8] | Potency [9] | outcome [10] | outcome [11] | Potency [12] | Potency [13] | Potency [14] | Potency [15] | Potency [16] | Potency [17] | max response [18] -2.05% | max response [19] 0.928% | Potency [20]

CCCC(=O)OC(=O)CCC
inactive: Potency [1] > 92 µM | Potency [2] | Potency [3] | Potency [4] | Potency [5] | outcome [6] | outcome [7] | outcome [8] | Potency [9] | outcome [10] | outcome [11] | Potency [12] | Potency [13] | Potency [14] | Potency [15] | Potency [16] | Potency [17] | max response [18] -9.39% and -1.32% | max response [19] -5.41% and 18.3% | Potency [20]

Nc1cc([N+](=O)[O-])ccc1O
inactive: Potency [1] > 92 µM | Potency [2] | Potency [3] | Potency [4] | Potency [5] | outcome [6] | outcome [7] | outcome [8] | Potency [9] | outcome [10] | outcome [11] | Potency [12] | Potency [13] | Potency [14] | Potency [15] | Potency [16] | Potency [17] | max response [18] -13.4% and -8.79% | max response [19] -7.79% and -12.9% | Potency [20]

COc1ccc([N+](=O)[O-])cc1N
inactive: Potency [1] > 92 µM | Potency [2] | Potency [3] | Potency [4] | Potency [5] | outcome [6] | outcome [7] | outcome [8] | Potency [9] | outcome [10] | outcome [11] | Potency [12] | Potency [13] | Potency [14] | Potency [15] | Potency [16] | Potency [17] | max response [18] -6.59% and -0.402% | max response [19] -6.61% and -1.85% | Potency [20]

O=[N+]([O-])c1ccc(F)cc1F
inactive: Potency [1] > 92 µM | Potency [2] | Potency [3] | Potency [4] | Potency [5] | outcome [6] | outcome [7] | outcome [8] | Potency [9] | outcome [10] | outcome [11] | Potency [12] | Potency [13] | Potency [14] | Potency [15] | Potency [16] | Potency [17] | max response [18] -5.98% | max response [19] 13.3% | Potency [20]
